Screening results: PubChem, Broad Institute
Compounds with a hit are over-represented: about 1.2% of the library has one in this group of screens.
NSD2 inh: NSD2 histone methyltransferase inhibitors, primary screen, biochemical, AlphaScreen, single concentration, set 2 | AID 743445, 2014 | actives 0.54% (n = 310,000) | inhibition, % at 12.5 µM | Histone-lysine N-methyltransferase NSD2 (Homo sapiens), O96028 | NSD2 peptide methylation, 120 min; in the data active = inhibition above about 50%
miR122 inh: miR-122 Renilla sensor signal increase in Huh7, primary screen, miR-122 inhibitor project, cell-based, single point, plate reader; actives 0.3% (n = 340,000); activation (reporter increase), % at 12.5 µM; Huh7 miR-122 Renilla luciferase sensor, 48 h; neutral wells = 0, positive control = 100;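 active = mean replicate activation score at least 90 and every replicate individually at or above 90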;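 also: higher luciferase means less miR-122 activity so hits act as miR-122 inhibitors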
PglD DTNB: C. jejuni PglD acetyltransferase inhibitors, primary screen, biochemical, DTNB colorimetric, single point | purified PglD enzyme, DTNB colorimetric CoA detection | AID 602405, 2012 | inhibition, % at 12.5 µM | actives 0.098% (n = 360,000); in the data active = inhibition above about 16%, passing the limit was not always enough
C2C12 statin: suppressors of statin myotoxicity in C2C12 myotubes, primary screen, cell-based, single point, plate reader; rescue of ATP level, % at 7.49 µM; C2C12 myotubes + simvastatin, ATP luminescence, 48 h; scaled: DMSO 0, geranylgeraniol control 100; actives 0.78% (n = 330,000); AID 602340, 2012;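 active = mean ATP rescue above about 67%, or every replicate alone reaching that limit, limit read from the data, passing the limit was not always enough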;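 also: myotubes were challenged with 10 µM simvastatin during compound exposure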
Alpha artifact: AlphaScreen signal interference with preloaded methylated product, dose response, artefact control for NSD2 inhibitor project, biochemical, cherry-picked samples. shares compounds with NSD2 inh. AlphaScreen artifact counterscreen, preloaded methylated H4 peptide. AC35, µM (titrated, usually from 10 µM), for inactives: at the top dose activity change, negative = signal loss. actives 9.4% (n = 1,500). AID 1053174, 2014; call rule not given here
Numbers without * were called inactive; x = no result given; [ ] = remark or other dose.

SMILES	NSD2 inh	miR122 inh	PglD DTNB	C2C12 statin	Alpha artifact
COc1cc(N)c(C(=O)c2nccc3cc(OC)c(OC)cc23)cc1OC	72*	-2	-6	30	-2%
O=C(NNC(=S)Nc1ccccc1)C1CC1	0	-5	6	-4	x
COc1ccc(N=c2scc(C)n2CCCN2CCCC2=O)cc1	151*	-2	x	x	2%
CO[C@@H]1CN(C)C(=O)c2ccc(NC(=O)c3ccc(F)cc3)cc2OC[C@@H](C)N(C(=O)CN(C)C)C[C@@H]1C	x	0[16.7 µM]	x	-1	x
COC(=O)c1ccccc1NC(=O)C1COc2ccccc2O1 (configuration not stated)	-3	-1	-2	-1	x
COc1ccc(-c2c3c(nc4sc(C(=O)Nc5cc(C)on5)c(N)c24)CCC3)cc1	52*	-4	-1	4	5%
CCCn1c2c(c(O)c(C(=O)NCCCN(CC)CC)c1=O)CCCC2	59*	-1	6	-25	-9%
CCc1nc(OCc2ccccc2)c2sc3nc4c(cc3c2n1)COC(C)(C)C4	-3	5	1	8	x
CCCCn1c(NC(=O)c2ccccc2Cl)c(C#N)c2nc3ccccc3nc21	114*	0	9	-193	4%
CCCCN(C)CCCNC(=O)Cn1cc2c(n1)-c1c(oc(C(=O)N3CCCC3)c1C)CC2	16	-3	1	-1	x
CCCCNC1=CC(=O)C(=O)c2ccccc21	140*	x	x	x	-2%
O=C(NCC[C@H]1CC[C@H](NC(=O)C2CCCCC2)[C@H](CO)O1)Nc1ccc(Cl)cc1	x	-7[16.7 µM]	1	-10	x
O=C(O)C[C@H]1CC[C@@H](NC(=O)Nc2cc(F)ccc2F)[C@@H](CO)O1	x	x	1	4	x
Cc1nc(NC(=O)CSc2nnc3ncccn23)sc1C	1	x	x	x	x
C[C@@H]1CN([C@H](C)CO)C(=O)Cc2cc(NC(=O)CCCCCC(=O)Nc3ccccc3N)ccc2O[C@@H]1CN(C)Cc1ccc2c(c1)OCO2	x	-12[16.7 µM]	3	62	x
CN(C)c1ccc(C=c2c3ccccc3n3c2cc(-c2ccccc2)[n+]3C)cc1	4	x	x	x	x
Cc1nnc(N/N=C/c2ccccc2O)n1N	101*	x	x	x	-5%
Oc1ccccc1N=Nc1ccccc1O	21	x	x	x	x
C[C@H](CO)N1C[C@H](C)[C@@H](CN(C)Cc2ccccc2)Oc2ccc(NC(=O)CCCCCC(=O)Nc3ccccc3N)cc2CC1=O	x	-3[16.7 µM]	0	8	x
CC(C)C1Nc2ccc(C(=O)O)cc2C2C=CCC21 (configuration not stated)	58*	x	x	x	-5%
O=C(N/N=C/c1ccccc1)C(O)c1ccccc1 (configuration not stated)	-1	11	-2	5	x
CC(=O)NCCOc1cccc(OCCNC(C)=O)c1	-5	-1	-2	x	x
CN(C)c1ccc2cc(S(=O)(=O)O)cc(O)c2c1	63*	0	11	-1	0.97µM*
C[C@H](CO)N1C[C@H](C)[C@H](CN(C)Cc2ccncc2)Oc2c(NS(=O)(=O)c3ccccc3)cccc2C1=O	x	13[16.7 µM]	-3	-8	x
CN(C)c1ccc(NC2=C(Cl)C(=O)c3ccccc3C2=O)cc1	58*	x	-1	x	8.8µM*
CC(=O)c1ccc(-n2c(-c3cc(-c4ccco4)[nH]n3)n[nH]c2=S)cc1	59*	-9	-1	84*	-6%
CC(C)NC(=O)N(C)C[C@@H]1Oc2ccc(NC(=O)C3CCCCC3)cc2C(=O)N([C@@H](C)CO)C[C@@H]1C	x	6[16.7 µM]	-3	4	x
COc1ccc(OCC(=O)NNc2c3ccccc3nc3ccccc23)cc1	61*	2	-1	-6	3%
